Results on 15 molecules are retold here after PubChem BioAssay (NCATS).

Where “and” joins values, the source holds several entries; their conditions need not be identical. Equal entries are not always repeated. Records with an inconclusive call do not appear. Some structures have more than one record in an assay (separate samples or runs), and their calls can disagree. Values without a mark were called inactive. Calls of active or inactive are those of the source. Unless noted, the call rests on the fitted dose curve; in most records, active means well fitted curve in the direction sought with a large enough effect; inconclusive means small, poorly fitted or top-dose-only effect, or another doubt; inactive means no such curve, though single readings can be large; an effect the other way counts as inactive or inconclusive.

Assay [1] addresses Cellular tumor antigen p53 (Homo sapiens) (UniProt P04637). Briefly: Primary qHTS for small molecule compounds that upregulate eGFP-tagged delta133p53alpha (in N-terminal) cells. (AID 2060322). Further: nearly all actives have a fitted effect of over 75% in size. Further: potency means the concentration at half of the fitted maximal effect.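 On activation: cells pre-induced with doxycycline then dosed without doxycycline; series mostly up to about 56 µM; 0% = DMSO vehicle and 100% = reference activator.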 The settings on record: NCI-H358 eGFP-delta133p53alpha fluorescence, 24 h; activation: stronger effect = higher value. The method in brief:
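NCI-H358 cells pre-induced 24 h with 10 ng/ml doxycycline for eGFP-delta133p53alpha, plated dox-free and exposed 24 h at 37C to titrated compounds. Fixed, Hoechst-stained; gated GFP peak intensity by laser scanning cytometry, normalized to DMSO (0%) and 57.5 uM 5-azacytidine (100%).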
(qHTS replaces the single test concentration by a dilution series.)

Assay [2] can be described thus: BET inhibitor-based combinations targeting novel dependencies in MECOM-rearranged (r) AML: SET-2 cell line (AID 2202231). Further: nearly all actives have a fitted effect of over 35% in size. Further: potency means the concentration at half of the fitted maximal effect.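 On viability: plate controls were DMSO treated cells for no effect and wells without cells for full effect.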 The settings on record: SET-2 AML cells viability, CellTiter-Glo luminescence, 48 h; viability: stronger effect = lower value, concentration not given here. The method in brief:
(§1)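 500 cells/well; 11-pt dose curve; 48 h, standard incubator; CellTiter-Glo luminescence after 15 min RT; DMSO/empty-well normalization; AUC plus Z-AUC (mean-centered within each line).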

A short description of assay [3]: BET inhibitor-based combinations targeting novel dependencies in MECOM-rearranged (r) AML: OCI-AML3 cell line (AID 2202232). Further: nearly all actives have a fitted effect of over 35% in size. Further: potency means the concentration at half of the fitted maximal effect. The following applies: Potency: OCI-AML3 viability. The method, boiled down: as §1
Assay [4] can be described thus: BET inhibitor-based combinations targeting novel dependencies in MECOM-rearranged (r) AML: MV-4-11 cell line (AID 2202233). Further: nearly all actives have a fitted effect of over 45% in size. Further: potency means the concentration at half of the fitted maximal effect. The method in brief: (§2)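 Cells were plated at 500 per well and exposed to each drug across an 11-point dose range for 48 hr at standard incubator conditions. Viability was read by CellTiter-Glo luminescence, and activity was expressed as AUC and per-cell-line Z-transformed AUC.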

Assay [5] can be described thus: BET inhibitor-based combinations targeting novel dependencies in MECOM-rearranged (r) AML: HNT-34 cell line (AID 2202234). Further: potency means the concentration at half of the fitted maximal effect; nearly all actives have a fitted effect of over 35% in size. The method, boiled down: as §2
Assay [6] is described as follows: BET inhibitor-based combinations targeting novel dependencies in MECOM-rearranged (r) AML: AML-191 cell line (AID 2202236; further: nearly all actives have a fitted effect of over 35% in size; further: potency means the concentration at half of the fitted maximal effect). The method, boiled down: as §1
The nature of assay [7]: BET inhibitor-based combinations targeting novel dependencies in MECOM-rearranged (r) AML: AML-194 cell line (AID 2202237; further: nearly all actives have a fitted effect of over 40% in size; further: potency means the concentration at half of the fitted maximal effect). The method in brief:
as §1

Assay [8] deals with Aldehyde dehydrogenase, mitochondrial (Homo sapiens) (UniProt P05091). Briefly: qHTS for Inhibitors of the Aldehyde Dehydrogenase Family (ALDH2) Primary screen (AID 2061308).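 Further: plate controls were vehicle for no effect and reference inhibitor for full effect; nearly all actives have a fitted effect of over 55% in size.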
Assay [9] has as its target Retinaldehyde dehydrogenase 3 (Homo sapiens) (UniProt P47895). In words: qHTS for Inhibitors of the Aldehyde Dehydrogenase Family (ALDH1A3) Primary screen (AID 2061315).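 Further: plate controls were DMSO vehicle for no effect and reference inhibitor for full effect.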
The nature of assay [10]: BET inhibitor-based combinations targeting novel dependencies in MECOM-rearranged (r) AML: UCSD-AML1 cell line (AID 2202235). Further: potency means the concentration at half of the fitted maximal effect; nearly all actives have a fitted effect of over 40% in size. The method, boiled down:
as §2

The target in assay [11] is Retinaldehyde dehydrogenase 3 (Homo sapiens) (UniProt P47895). Briefly: qHTS for Inhibitors of the Aldehyde Dehydrogenase Family (ALDH1A3) Validation screen (AID 2061312). Further: on the % scale 0 is the no-effect control and ±100 the full control effect; nearly all actives have a fitted effect of over 45% in size.
Assay [12] has as its target Aldehyde dehydrogenase, mitochondrial (Homo sapiens) (UniProt P05091). Briefly: qHTS for Inhibitors of the Aldehyde Dehydrogenase Family (ALDH2) Validation screens (AID 2061302; active means well fitted inhibition curve with a large enough effect; title and protocol of this record describe different tests;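 further: plate controls were DMSO vehicle for no effect and maximal DPI positive control response for full effect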).

Sequence of Cellular tumor antigen p53 (Homo sapiens) (P04637 whole entry, looked up): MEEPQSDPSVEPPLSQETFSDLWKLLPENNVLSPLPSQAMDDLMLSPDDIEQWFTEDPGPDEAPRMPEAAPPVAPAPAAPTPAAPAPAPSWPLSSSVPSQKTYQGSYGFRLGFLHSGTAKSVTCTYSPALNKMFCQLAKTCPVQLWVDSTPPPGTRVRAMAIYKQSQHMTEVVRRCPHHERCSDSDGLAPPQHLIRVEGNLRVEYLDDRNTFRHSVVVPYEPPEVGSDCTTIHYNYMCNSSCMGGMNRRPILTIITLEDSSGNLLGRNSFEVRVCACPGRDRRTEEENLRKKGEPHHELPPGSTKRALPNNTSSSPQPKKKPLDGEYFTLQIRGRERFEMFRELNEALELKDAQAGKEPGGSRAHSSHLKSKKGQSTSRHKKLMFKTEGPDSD

With `CC(=O)N(O)CCCCCNC(=O)CCC(=O)N(O)CCCCCNC(=O)CCC(=O)N(O)CCCCCN`, the Potency in assay [1] was 1.36 µM (active); in [2], 20.9 µM (active); in assay [3] it was 11.8 µM (active); in assay [4], 11.8 µM (active); in [5] it was 9.34 µM (active); in assay [6], 8.33 µM (active). For the same molecule, in assay [7], the Potency is 9.34 µM (active). The activation in assay [1] was 41.2%.
Regarding `CCCOc1ccc2nc(NC(=O)OC)[nH]c2c1`, the Potency in assay [1] is 0.0685 µM (active); in [2], 0.525 µM (active); in [3], 0.332 µM (active); in [4] it was 0.372 µM (active); in assay [5], 0.235 µM (active); in [6] it was 0.263 µM (active). In assay [7], the Potency is 0.235 µM (active). In assay [1], the activation was 62.8%.
On to `CCc1cccc(CC)c1NC(=O)N1Cc2[nH]nc(NC(=O)c3ccc(N4CCN(C)CC4)cc3)c2C1`, for which the Potency in assay [1] was 12.2 µM (active); in assay [4], 1.32 µM (active); in assay [5] it was 0.742 µM (active); in assay [10], 14.8 µM (active); in [6] it was 5.25 µM (active); in assay [7], 9.34 µM (active). For the same molecule, in assay [1], the activation is 5.63%. Further, the Potency entry in assay [8] and in assay [9] was “inactive” each time.
`Nc1nc(NCCNc2ncc(-n3ccnc3)c(-c3ccc(Cl)cc3Cl)n2)ccc1[N+](=O)[O-]`: the Potency in assay [1] was 8.49 µM (active); in [4] it was 8.33 µM (active); in assay [5] it was 4.17 µM (active). Moreover, the activation in assay [1] was -14%. Moreover, the Potency entry in [8], in assay [9], in [3] and in [7] was “inactive” each time. In [2], the viability is 116%.
As to `CC1(O)CC(c2nc(-c3ccc4ccc(-c5ccccc5)nc4c3)c3c(N)nccn23)C1` (stereo unspecified), the Potency in [1] was 24.3 µM (active). For the same molecule, the activation in assay [1] was 34.8%. The Potency entry in assay [8], in assay [9], in assay [3], in assay [4], in assay [6] and in [7] was “inactive” throughout. Also, in assay [2], the viability was 83.7%.
As to `COc1cc2c(Nc3ccc(Br)cc3F)ncnc2cc1OCC1CCN(C)CC1`, the Potency in assay [1] is 21.3 µM (active); in assay [3] it was 23.5 µM (active); in assay [5], 2.63 µM (active); in assay [10], 14.8 µM (active); in [6], 20.9 µM (active); in assay [7], 23.5 µM (active). Also, the activation in [1] was 0.071% and -8.47%. For the same molecule, the Potency result in assay [8] and in assay [9] was “inactive” each time.
Regarding `CN1CCN(CCOc2cc(OC3CCOCC3)c3c(Nc4c(Cl)ccc5c4OCO5)ncnc3c2)CC1`, the Potency in assay [1] is 12.2 µM (active); in assay [4], 13.2 µM (active); in assay [5], 1.32 µM (active); in [6], 18.6 µM (active); in assay [7], 23.5 µM (active). Besides, the activation in [1] was -8.11%. For the same molecule, the Potency result in assay [8], in assay [11] and in assay [9] was “inactive” throughout.
For `O=C(Nc1ccc([N+](=O)[O-])cc1Cl)c1cc(Cl)ccc1O`, the Potency in assay [1] is 4.26 µM (active); in assay [3], 1.66 µM (active); in [4] it was 4.17 µM (active); in [5], 1.05 µM (active); in assay [6], 1.05 µM (active); in assay [7], 1.48 µM (active). For the same molecule, the activation in [1] was 122% and -83.1%. Further, the Potency entry in assay [12] was “inactive”.
With `O=C(CCCCCCC(=O)Nc1ccc([C@H]2O[C@@H](CSc3nc(-c4ccccc4)c(-c4ccccc4)o3)C[C@@H](c3ccc(CO)cc3)O2)cc1)NO`, the Potency in assay [1] was 5.36 µM (active); in assay [5], 6.05 µM (active). Besides, the activation in [1] is 47.5%. For the same molecule, in [8], the Potency result is “inactive”. Further, the viability in assay [2] was 106%.
In the case of `COc1cc2nccc(Oc3ccc(NC(=O)C4(C(=O)Nc5ccc(F)cc5)CC4)cc3)c2cc1OC`, the Potency in [1] is 38.5 µM (active); in assay [4] it was 0.0166 µM (active); in [5], 2.95 µM (active). The activation in assay [1] was 11.6%. Moreover, the Potency entry in [8] and in assay [9] was “inactive” throughout.
`Cc1cc2c(C(C)C)c(O)c(O)c(C=O)c2c(O)c1-c1c(C)cc2c(C(C)C)c(O)c(O)c(C=O)c2c1O`: the Potency in assay [1] is 24.6 µM (active); in [2], 9.34 µM (active); in [3], 9.34 µM (active); in [4], 9.34 µM (active); in assay [5], 9.34 µM (active); in assay [10], 9.34 µM (active). For the same molecule, in assay [7], the Potency was 13.2 µM (active). Besides, the activation in [1] was -36.4%.
`COc1cc2nc(N3CCCN(C)CC3)nc(NC3CCN(Cc4ccccc4)CC3)c2cc1OC`: the Potency is 30.6 µM (active) in assay [1]; 18.6 µM (active) in [2]; 8.33 µM (active) in [3]; 6.61 µM (active) in [4]; 7.42 µM (active) in [5]; 6.61 µM (active) in assay [10]. Further, the Potency is 14.8 µM (active) in assay [6] and 10.5 µM (active) in assay [7]. For the same molecule, the activation in [1] is -2.51%. Besides, the Potency entry in [12] is “inactive”.
On to `Cc1nc2c(-c3cnc(N)nc3)nc(N3CCOCC3)nc2n1C(C)C`, for which the Potency in assay [1] was 9.66 µM (active); in [4] it was 0.296 µM (active); in assay [5], 0.525 µM (active). Besides, in [1], the activation was 14.3%. The Potency entry in assay [8] and in assay [9] was “inactive” each time.
Consider `c1ccc2c(CCNc3ccc(Nc4ccncc4)cc3)c[nH]c2c1`, for which the Potency in assay [1] is 30.6 µM (active); in [2], 10.5 µM (active); in assay [3] it was 1.32 µM (active); in assay [4], 0.934 µM (active); in [5], 2.95 µM (active); in assay [10], 3.72 µM (active). Moreover, the results for the Potency in [6] and in [7] were 10.5 µM (active) and 3.32 µM (active), respectively. The activation in assay [1] is -5.73%. For the same molecule, the Potency result in assay [8], in [11] and in assay [9] was “inactive” in each case.
As for `Fc1cc(-c2cccc3ncc(-c4cnn(C5CCNCC5)c4)nc23)cc(F)c1CN1CCOCC1`, the Potency was 27.3 µM (active) in assay [1]; 4.68 µM (active) in assay [2]; 0.934 µM (active) in [4]; 2.35 µM (active) in assay [5]; 3.32 µM (active) in assay [10]; 10.5 µM (active) in assay [6]. Further, the Potency in assay [7] was 6.61 µM (active). In assay [1], the activation was -17.4%. Further, the Potency result in assay [8] and in assay [9] was “inactive” each time.

The viability is a read-out of living cells in per cent, often relative to untreated cells.
